Laboratory results reported in PubChem BioAssay (NCI).
Values joined by “and” are separate entries in the source; they are usually repeats but may differ in a detail not shown here. Equal values may be shown once. Compounds without any hit were thinned out: in the full panel of roughly 79,000, 15% have a hit. Active and inactive are the calls of the source. Cut-off read from the data, not from the text of the source: active = growth inhibition above about 70%; inactive = the rest.

Columns and labels:
[1] = NCI Yeast Anticancer Drug Screen. Data for the wt1 strain (AID 149);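 note: 0% = growth of vehicle-treated wt1 cultures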; settings: S. cerevisiae wt1 strain (SPY 50644) growth inhibition, active compounds read high
Outline: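 wt1 strain grown with compound or vehicle; inhibition taken from the growth difference.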

[2] = NCI Yeast Anticancer Drug Screen. Data for the rad50EPP+ strain (AID 151);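 note: 0% = growth of vehicle-treated control cultures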; settings: S. cerevisiae rad50 mutant strain, active compounds read high
Outline: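 rad50EPP+ yeast treated with test compounds. Readout: growth vs vehicle control.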

[3] = NCI Yeast Anticancer Drug Screen. Data for the rad50 strain (AID 155);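 note: 0% = growth of vehicle-only cultures of the same strain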; settings: S. cerevisiae rad50 strain growth inhibition, active compounds read high
Outline: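 DNA repair mutant yeast, compound exposure, growth read-out; inhibition is taken relative to vehicle.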

[4] = NCI Yeast Anticancer Drug Screen. Data for the mec2-1 strain (AID 157); settings: S. cerevisiae mec2-1 strain, active compounds read high
Outline: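 Growth inhibition is read against vehicle-treated controls after compound exposure of the mec2-1 yeast strain, which is defective in DNA damage repair or cell cycle control.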

[5] = NCI Yeast Anticancer Drug Screen. Data for the sgs1 mgt1 strain (AID 161);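 note: 0% = growth of cultures given vehicle only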; settings: S. cerevisiae sgs1 mgt1 strain, active compounds read high
Outline: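 Compounds are added to genetically altered yeast, and growth is compared with cultures given vehicle alone to give percent inhibition.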

[6] = NCI Yeast Anticancer Drug Screen. Data for the CLN2oe strain (AID 163);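 note: 0% = growth of vehicle-only control cultures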; settings: S. cerevisiae CLN2oe strain, active compounds read high
Outline: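 Compound-treated yeast; growth vs vehicle ctrl = % inhibition. Genetically altered strain (cell-cycle control).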

[7] = NCI Yeast Anticancer Drug Screen. Data for the cln2 rad14 strain (AID 165);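 note: 0% = growth equal to vehicle treated cultures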; settings: S. cerevisiae cln2 rad14 strain, active compounds read high
Outline: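 Growth inhibition, relative to vehicle-treated controls, is the read-out. The test organism is a yeast strain with defined genetic alterations, cln2 rad14.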

[8] = NCI Yeast Anticancer Drug Screen. Data for the bub3 strain (AID 167); settings: S. cerevisiae bub3 mutant strain, active compounds read high
Outline: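 In this screen, a yeast mutant lacking normal mitotic checkpoint function is challenged with compound. Relative growth versus vehicle gives the inhibition value.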

[9] = NCI Yeast Anticancer Drug Screen. Data for the wt2 strain (AID 169);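 note: 0% = growth of vehicle-treated yeast cultures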; settings: S. cerevisiae wt2 strain growth inhibition, active compounds read high
Outline: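 Compound exposure of yeast; growth compared with vehicle controls; inhibition reported.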

[10] = NCI Yeast Anticancer Drug Screen. Data for the mlh1 strain (AID 171);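 note: 0% = growth of vehicle-treated control cultures of the same strain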; settings: S. cerevisiae mlh1 strain growth inhibition, active compounds read high
Outline: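 Compounds are applied to a genetically altered yeast strain, and its growth is compared with that of vehicle-treated cultures to give percent inhibition.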

[11] = NCI Yeast Anticancer Drug Screen. Data for the sgs1 strain (AID 173);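 note: 0% = growth of vehicle-only control cultures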; settings: S. cerevisiae sgs1 mutant, active compounds read high
Outline: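 Compounds applied to genetically altered yeast; growth compared with vehicle-treated cultures to give % inhibition.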

[12] = NCI Yeast Anticancer Drug Screen. Data for the mlh1 rad18 strain (AID 175); settings: S. cerevisiae mlh1 rad18 strain growth inhibition, active compounds read high
Outline: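 Cells of a genetically altered yeast strain, deficient in DNA damage repair, were treated with compound. Their growth was then compared with that of vehicle-treated cultures to give inhibition.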

[13] = NCI Yeast Anticancer Drug Screen. Data for the rad18 strain (AID 177); settings: S. cerevisiae rad18 mutant growth inhibition, active compounds read high
Outline: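 Compounds are applied to a repair-deficient yeast strain, and growth is compared with that of vehicle-treated cultures to give percent inhibition.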

[14] = at 5.0 µM (retest, dose inferred, filed as 0.5)
[15] = at 50.0 µM (retest, dose inferred, filed as 5.0)

Measured: growth inhibition

O=c1c2ccccc2[se]n1-c1cccnc1
active: [2]; at 3.7 µM 94% | [2]; at 11.0 µM 98% | [2]; at 33.0 µM 98% | [2]; at 100.0 µM 87% | [3]; at 33.0 µM 92% | [3]; at 100.0 µM 90% | [4]; at 11.0 µM 77% | [4]; at 33.0 µM 98% | [4]; at 100.0 µM 94% | [6]; at 33.0 µM 84% | [6]; at 100.0 µM 83% | [8]; at 11.0 µM 81% | [8]; at 33.0 µM 98% | [8]; at 100.0 µM 91% | [10]; at 11.0 µM 98% | [10]; at 33.0 µM 99% | [10]; at 100.0 µM 93% | [11]; at 11.0 µM 80% | [11]; at 33.0 µM 96% | [11]; at 100.0 µM 82% | [12]; [15] 89%
inactive: [1]; at 1.2 µM -5% | [1]; at 3.7 µM -6% | [1]; at 11.0 µM 21% | [1]; at 33.0 µM 29% | [1]; at 100.0 µM 56% | [2]; at 1.2 µM 67% | [3]; at 1.2 µM -6% | [3]; at 3.7 µM 27% | [3]; [14] 8% | [3]; at 11.0 µM 65% | [3]; [15] 64% | [3]; at 50.0 µM 23.1% | [4]; at 1.2 µM -18% | [4]; at 3.7 µM 20% | [4]; [14] -20% | [4]; [15] 55% | [4]; at 50.0 µM -6.2% | [5]; [14] 58% | [5]; [15] 21% | [5]; at 50.0 µM 7.85% | [6]; at 1.2 µM 24% | [6]; at 3.7 µM 21% | [6]; at 11.0 µM 58% | [7]; [14] 9% | [7]; [15] 40% | [7]; at 50.0 µM 15.5% | [8]; at 1.2 µM 8% | [8]; at 3.7 µM 14% | [8]; [14] -28% | [8]; [15] 38% | [8]; at 50.0 µM -6.15% | [9]; at 1.2 µM 18% | [9]; at 3.7 µM 18% | [9]; at 11.0 µM 25% | [9]; at 33.0 µM 42% | [9]; at 100.0 µM 60% | [10]; at 1.2 µM 36% | [10]; at 3.7 µM 51% | [11]; at 1.2 µM 23% | [11]; at 3.7 µM 19% | [12]; [14] -14% | [12]; at 50.0 µM 43.9% | [13]; at 1.2 µM 12% | [13]; at 3.7 µM -26% | [13]; at 11.0 µM 3% | [13]; at 33.0 µM 42% | [13]; at 100.0 µM 58%

O=c1ssc(Cl)c1Cl
active: [3]; [14] 97% | [3]; [15] 98% | [3]; at 50.0 µM 86.5% | [4]; [14] 96% | [4]; [15] 100% | [4]; at 50.0 µM 89.2% | [5]; [14] 100% | [5]; [15] 100% | [5]; at 50.0 µM 89.7% | [7]; [14] 93% | [7]; [15] 98% | [7]; at 50.0 µM 89.1% | [8]; [14] 99% | [8]; [15] 100% | [8]; at 50.0 µM 87.6% | [12]; [14] 97% | [12]; [15] 98%

OC(c1ccc(Cl)cc1)C(Cl)(Cl)Cl (configuration not stated)
inactive: [3]; [14] 6% | [4]; [14] 0% | [5]; [14] -1% | [5]; [15] 35% | [7]; [14] 1% | [8]; [14] -8%
active: [3]; [15] 98% | [3]; at 50.0 µM 97.6% | [4]; [15] 98% | [4]; at 50.0 µM 96.8% | [5]; at 50.0 µM 81.2% | [7]; [15] 96% | [7]; at 50.0 µM 77.8% | [8]; [15] 99% | [8]; at 50.0 µM 95.3%

CNC(Cc1ccccc1)c1ccc(OC)c(OC)c1 (configuration not stated)
active: [3]; [15] 95% | [4]; [14] 79% | [4]; [15] 97% | [12]; [15] 98%
inactive: [3]; [14] 69% | [3]; at 50.0 µM -2.25% | [4]; at 50.0 µM 4.05% | [5]; [14] -31% | [5]; [15] 14% | [5]; at 50.0 µM 18.7% | [7]; [14] 18% | [7]; [15] 13% | [7]; at 50.0 µM -15.6% | [8]; [14] 21% | [8]; [15] 28% | [8]; at 50.0 µM 14.3% | [9]; at 1.2 µM -20% | [9]; at 3.7 µM -14% | [9]; at 11.0 µM -26% | [9]; at 33.0 µM -13% | [9]; at 100.0 µM -25% | [12]; [14] 57% | [12]; at 50.0 µM 7.3%

c1cnc2c(c1)ccc1cccnc12
inactive: [3]; [14] 58% and 14% | [4]; [14] 32% and 27% | [5]; [14] 50% and 13% | [7]; [14] 6% and -24% | [8]; [14] 42% and 4%
active: [3]; [15] 97% and 99% | [3]; at 50.0 µM 99.5% and 99.2% | [4]; [15] 99% | [4]; at 50.0 µM 99.2% and 98.9% | [5]; [15] 98% | [5]; at 50.0 µM 98.3% and 99% | [7]; [15] 98% and 90% | [7]; at 50.0 µM 98% and 96.2% | [8]; [15] 98% and 99% | [8]; at 50.0 µM 98.8% and 99%

O=[N+]([O-])c1ccc(O)c(Cl)c1
inactive: [3]; [14] -3% | [3]; [15] 41% | [3]; at 50.0 µM 68.7% | [4]; [14] -2% | [4]; [15] 54% | [5]; [14] -4% | [5]; [15] 44% | [5]; at 50.0 µM 66% | [7]; [14] -12% | [7]; [15] 57% | [7]; at 50.0 µM 52.2% | [8]; [14] -5% | [8]; [15] 25% | [8]; at 50.0 µM 64.5% | [12]; [14] -5% | [12]; [15] 53%
active: [4]; at 50.0 µM 78.9% | [12]; at 50.0 µM 70.8%

O=C(OCc1ccccc1)C(C(Cl)c1ccccc1)N(Cc1ccccc1)Cc1ccccc1 (configuration not stated)
active: [3]; at 50.0 µM 90.8% | [4]; at 50.0 µM 81.2% | [5]; at 50.0 µM 85.5% | [7]; at 50.0 µM 89.8% | [12]; at 50.0 µM 86.5%
inactive: [3]; [14] -2% | [3]; [15] 53% | [4]; [14] 3% | [4]; [15] 65% | [5]; [14] -1% | [5]; [15] 50% | [7]; [14] 1% | [7]; [15] 53% | [8]; [14] -1% | [8]; [15] 49% | [8]; at 50.0 µM 67.7% | [12]; [14] -1% | [12]; [15] 56%

FC(F)(F)C1(C(F)(F)F)O[Te]2(OC1(C(F)(F)F)C(F)(F)F)OC(C(F)(F)F)(C(F)(F)F)C(C(F)(F)F)(C(F)(F)F)O2
inactive: [3]; [14] 10% | [3]; at 50.0 µM 63.7% | [4]; [14] 10% | [5]; [14] 23% | [7]; [14] 14% | [8]; [14] 20% | [12]; [14] 11%
active: [3]; [15] 79% | [4]; [15] 89% | [4]; at 50.0 µM 96.3% | [5]; [15] 86% | [5]; at 50.0 µM 95.5% | [7]; [15] 84% | [7]; at 50.0 µM 90.2% | [8]; [15] 96% | [8]; at 50.0 µM 89.2% | [12]; [15] 91% | [12]; at 50.0 µM 92%
